Screening results (PubChem BioAssay)
Shown are actives, neighbours in structure and some others; about 1.7% of the full set was active somewhere.
SSB-PriA inh: K. pneumoniae PriA-SSBct interaction inhibition; AID 1272365; 0.6% of 430,000 active; AlphaScreen SSBct-PriA binding, biotinylated peptide; inhibition, % at 33 µM; in the data active = inhibition mostly above about 37%, no sharp cut-off; inactive = mostly below about 20%;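 note: plate controls were negative control peptide for no effect and reference peptide for full effect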
VHR inh abs: blocks human VHR1 dual specificity phosphatase; recombinant VHR phosphatase, pNPP absorbance; inhibition, % at 13.3 µM; P51452; 0.52% of 290,000 active; AID 1654; in the data active = inhibition above about 50%
3CLpro inhibitor: SARS-CoV 3CLpro protease inhibition | P0C6X7 | recombinant SARS-CoV 3CLpro, quenched FRET peptide cleavage | inhibition, % at 6 µM | 0.14% of 290,000 active | AID 1706; in the data active = inhibition above about 12%
CCHF vOTU inh: blocks the CCHF virus ovarian tumor domain protease; CCHFV vOTU protease, Pep-AMC fluorescence; inhibition, % at 11.5 µM; 0.55% of 370,000 active; AID 651958; in the data active = inhibition above about 30%; note: 0% = vehicle wells with enzyme and 100% = no enzyme wells
RecA splice inh: inhibitors of M. tuberculosis RecA intein splicing; inhibition, % (test concentration not listed); P9WHJ3; 0.75% of 290,000 active; cell-free RecA intein splicing, fluorescence; in the data active = inhibition above about 30%;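 note: 0% = vehicle wells and 100% = reference inhibitor control wells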
Target sequence (P9WHJ3 whole entry, looked up, canonical isoform): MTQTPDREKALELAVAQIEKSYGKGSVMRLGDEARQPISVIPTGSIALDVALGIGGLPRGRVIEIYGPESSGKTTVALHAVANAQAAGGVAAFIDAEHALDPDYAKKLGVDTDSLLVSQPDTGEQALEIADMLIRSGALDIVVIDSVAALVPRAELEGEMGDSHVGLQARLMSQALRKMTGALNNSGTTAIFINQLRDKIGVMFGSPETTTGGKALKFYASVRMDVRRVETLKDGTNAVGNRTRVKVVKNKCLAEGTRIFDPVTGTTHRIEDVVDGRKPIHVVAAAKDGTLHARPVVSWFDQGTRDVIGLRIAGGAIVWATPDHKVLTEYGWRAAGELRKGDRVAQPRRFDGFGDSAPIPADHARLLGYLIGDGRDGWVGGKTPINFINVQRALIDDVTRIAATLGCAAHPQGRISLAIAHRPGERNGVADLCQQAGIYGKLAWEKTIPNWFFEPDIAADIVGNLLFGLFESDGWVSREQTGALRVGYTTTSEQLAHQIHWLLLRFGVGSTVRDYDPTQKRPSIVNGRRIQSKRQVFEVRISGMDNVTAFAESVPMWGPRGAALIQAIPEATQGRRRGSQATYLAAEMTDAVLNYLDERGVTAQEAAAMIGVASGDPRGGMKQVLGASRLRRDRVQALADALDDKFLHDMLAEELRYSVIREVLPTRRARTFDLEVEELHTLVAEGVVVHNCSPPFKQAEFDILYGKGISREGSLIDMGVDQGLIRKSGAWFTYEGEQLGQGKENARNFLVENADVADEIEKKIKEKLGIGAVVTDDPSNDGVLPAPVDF
GFP chromophore: counter-screen GFP chromophore formation inhibition; shares compounds with RecA splice inh; cell-free GFP chromophore formation, fluorescence; EC50, µM; 83% of 2,100 active; AID 434968; call rule not given here
Active calls of the source: *; x = no result shown.

SMILES	SSB-PriA inh	VHR inh abs	3CLpro inhibitor	CCHF vOTU inh	RecA splice inh	GFP chromophore
CC1=NN(c2ccc(Cl)cc2)C(=O)C1C(c1cccc(O)c1)c1c(C)[nH]n(-c2ccc(Cl)cc2)c1=O (stereo not drawn)	27	5	0	x	88*	2.3*
O=C(O)/C=C/C(=O)Nc1ccc(SC(F)(F)C(F)(F)C(F)(F)F)cc1	-11	18	1	16	67*	37*
O=C(CCl)N(c1ccccc1)c1ccccc1	-7	13	0	0	80*	22*
O=C(O)/C=C/C(=O)Nc1ccc(C2(c3ccc(NC(=O)/C=C/C(=O)O)cc3)c3ccccc3-c3ccccc32)cc1	2	-8	4	-1	71*	27*
COc1ccc(OC)c(C2CC(c3ccccc3)=NN2C(=S)Nc2ccccc2)c1 (stereo not drawn)	1	13	-3	-7	-1	x
O=C(c1ccccc1C(F)(F)F)N1CCN(c2ccc(-c3cccs3)nn2)CC1	26	x	x	x	x	x
Nc1ccc(O)c2ccccc12	x	x	x	x	88*	11*
CC(C)c1nnc(NC(=O)c2nc(S(=O)(=O)Cc3ccc(F)cc3)ncc2Cl)s1	-14	-25	-4	1	82*	16*
CCOc1cc(C=NNS(=O)(=O)c2ccccc2)ccc1OS(=O)(=O)c1ccc(C)cc1	-6	x	x	x	x	x
CCOc1ccc(NC(=O)CC(NCCCN(C)C)C(=O)O)cc1 (stereo not drawn)	-1	x	x	x	x	x
COC(=O)C1=C(N)n2c(s/c(=C\c3cccnc3)c2=O)=C(C(=O)OC)C1c1cccnc1 (stereo not drawn)	x	-12	4	x	0	x
O=C(NCC1CCN(C(=O)c2cccnc2)CC1)c1ccc(-c2ccsc2)cc1	-1	x	x	x	x	x
Cc1ccc(CNC(=O)c2ccc(N(C)S(=O)(=O)c3ccccc3)cc2)cc1	-1	8	2	13	37*	>38
O=C(Cc1ccccc1Cl)NC1(O)C(=O)c2ccccc2C1=O	-3	-2	0	16	51*	12*
CC(C)c1nnc(NC(=O)CCC(=O)N2CCN(Cc3ccc(F)cc3)CC2)s1	5	22	6	9	-1	x
Cc1cc(N2CCOCC2)nc(Nc2ccc(NS(=O)(=O)c3ccc(Br)cc3)cc2)n1	-18	x	x	x	x	x
CCOC(=O)Nc1ccc2c(c1)CCCN2C(=O)c1cccs1	10	x	x	x	x	x
Cc1cccc(CS(=O)(=O)c2ncc(Cl)c(C(=O)Nc3nnc(C(C)C)s3)n2)c1	-12	-31	-5	x	86*	0.86*
CC(C)=CCC/C(C)=C/Cc1c(O)ccc(C(=O)/C=C/c2ccc(O)cc2)c1O	20	12	-2	26	44*	>38
CC(C)Sc1ccc(CC(=O)N2CC(Oc3nccs3)C2)cc1	-11	x	x	x	x	x
O=C(c1ccccc1C(=O)N1CCN(c2ccccc2F)CC1)N1CCN(c2ccccc2F)CC1	16	-6	3	6	0	x
CC(=O)c1cn(CCCCCCCn2cc(C(C)=O)c(=O)[nH]c2=O)c(=O)[nH]c1=O	0	-3	0	2	x	x
CCN(CC)c1ccc(/C=C2\C(=O)N(c3nnc(C)c(=O)[nH]3)N=C2C)cc1	78*	9	-2	17	81*	9.5*
COC(=O)c1sccc1S(=O)(=O)NC[C@@](C)(O)CCSC	2	x	x	x	x	x
O=C(c1ccc(Cl)cc1)c1c[nH]c(C(=O)C(Cl)(Cl)Cl)c1	-14	16	12	20	80*	3.9*
SMILES	SSB-PriA inh	VHR inh abs	3CLpro inhibitor	CCHF vOTU inh	RecA splice inh	GFP chromophore
Cc1nnc(NC(=O)CN2CCC(c3nn(C)c(=O)n3C3CC3)CC2)s1	-3	x	x	x	x	x
Cc1ccc(OC(=O)c2ccc([N+](=O)[O-])cc2Cl)cn1	-3	x	-2	-8	32*	33*
CC(=O)N1CCc2ccc(NC(=O)COc3ccccc3F)cc2C1	4	x	x	x	x	x
CCCCCCN(C(=O)CCl)c1ccccc1	-7	34	1	0	54*	19*
COc1ccc(/C=C2\SC(=S)N(CCCC(=O)Nc3ccc(O)cc3)C2=O)cc1	4	2	0	13	40*	>38
CC(Nc1ccccc1C(F)(F)F)=C1CCOC1=O	4	x	x	x	x	x
C=CCn1c(NC(=O)c2ccc(Br)o2)c(S(=O)(=O)c2ccccc2)c2nc3ccccc3nc21	1	-4	3	3	46*	31*
Cc1ccc(N(NC(=O)C(O)(c2ccccc2)c2ccccc2)C(=O)CCl)cc1	9	4	11	5	66*	7.3*
O=c1cc(-c2ccccc2)[nH]n1-c1ccccc1	10	x	x	25	x	x
